Most compounds without a hit are left out; they make up all but 1.2% or so of the library.
RGS7-Gao reg: modulates binding of RGS7 to human Galphao. P09471. Multiplexed bead flow cytometry; actives lie on both sides. binding response (% of control), % at 10 µM. 220,000 tested, 0.35% active. AID 1439; in the data active = binding response below about 49% or above about 150%; inconclusive = no clear call, values can overlap the other calls; inactive = in between;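 note: fluorescent Galphao held in activated GDP-AlF4 state binding bead-coupled RGS7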
Target sequence (P09471 whole entry, looked up): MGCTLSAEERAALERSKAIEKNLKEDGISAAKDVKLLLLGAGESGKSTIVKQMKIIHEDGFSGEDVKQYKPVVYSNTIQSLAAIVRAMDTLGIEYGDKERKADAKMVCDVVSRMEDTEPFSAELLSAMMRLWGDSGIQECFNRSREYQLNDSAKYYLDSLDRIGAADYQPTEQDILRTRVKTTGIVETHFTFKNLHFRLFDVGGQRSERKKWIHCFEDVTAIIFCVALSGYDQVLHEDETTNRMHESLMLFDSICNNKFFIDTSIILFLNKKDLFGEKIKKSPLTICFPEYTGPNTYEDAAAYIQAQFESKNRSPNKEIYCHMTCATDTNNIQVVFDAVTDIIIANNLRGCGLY
RGS8-Gao: regulators of human RGS8-Galphao interaction | P09471 | multiplexed bead flow cytometry, RGS8-Galphao binding; actives lie on both sides | response (percent of control binding), % at 10 µM | 220,000 tested, 0.34% active; in the data active = response below about 60% or above about 140%; inactive = in between;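 note: Galphao activated as the GDP aluminium fluoride complex binding bead-coupled RGS8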
RGS4-Gao reg: modulates binding of RGS4 to human Galphao; P09471; 220,000 tested, 0.33% active; binding response (% of control), % at 10 µM; Multiplexed bead flow cytometry; actives lie on both sides; AID 1415; in the data active = binding response below about 49% or above about 150%; inactive = in between;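 note: fluorescent Galphao activated with aluminum fluoride binding bead-coupled RGS4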
Avidin bead fluor: avidin bead compound fluorescence profile | Avidin beads, compound fluorescence 488/530 nm, flow cytometry; stronger effect = higher value | fluorescence (KMESF) at 10 µM | 220,000 tested, 0.38% active; in the data active = fluorescence above about 47
RGS16-Gao HTS: regulators of human RGS16-Galphao interaction | bead-based flow cytometry RGS16-Galphao binding, fluorescence; actives lie on both sides | binding response (% of control), % at 10 µM | 220,000 tested, 0.38% active;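 note: Galphao activated by GDP with aluminum fluoride before binding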
Target sequence (O15492 whole entry, looked up): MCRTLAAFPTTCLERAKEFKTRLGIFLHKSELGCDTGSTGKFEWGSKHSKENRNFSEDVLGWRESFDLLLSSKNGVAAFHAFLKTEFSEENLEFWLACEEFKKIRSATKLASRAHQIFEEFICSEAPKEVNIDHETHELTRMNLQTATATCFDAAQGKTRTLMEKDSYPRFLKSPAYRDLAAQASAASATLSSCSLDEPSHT
Target sequence (P09471 whole entry, looked up): as the sequence (P09471 whole entry, looked up) above
GSH fluor: compound fluoresces at 488/530 nm on GSH beads | GSH beads flow cytometry, compound fluorescence 488/530 nm; stronger effect = higher value | fluorescence (KMESF) at 10 µM | 190,000 tested, 0.25% active; in the data active = fluorescence above about 89;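 note: glutathione beads carrying GST-tagged Bcl family fusion proteins plus one bare bead set; values are compound well signal with DMSO vehicle wells as background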
RGS4-Gao HTS: modulates binding between human RGS4 and Galphao | shares compounds with RGS16-Gao HTS | multiplexed bead flow cytometry, RGS–Galpha-o binding | RGS4–Galpha-o binding response, % at 10 µM | 1,600 tested, 99% active | AID 1504;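 note: fluorescently labeled Galpha-o bound to GDP with aluminium fluoride binding biotinylated RGS beads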
Avidin counter: counter-screen: compounds disrupting biotin binding to avidin beads; AID 1783; 1,700 tested, under 10 active; inhibition, % at 10 µM; streptavidin beads, fluorescein-biotin binding, flow cytometry; shares compounds with RGS16-Gao HTS;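 active = inhibition above 50%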;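 note: median green fluorescence of gated singlet beads compared with DMSO control wells; 0% = DMSO wells and 100% = complete loss of bead fluorescence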
RGS8-Gao single: confirmation of regulators of human RGS8-Galphao interaction; shares compounds with RGS16-Gao HTS; bead-based flow cytometry RGS8-Galphao binding, fluorescence; actives lie on both sides; binding response (% of control), % at 10 µM; 1,700 tested, 3% active; in the data active = binding response below about 72% or above about 130%; inactive = in between;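 note: Galphao activated as GDP AlF4 complex before binding bead RGS8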
RGS7-Gao single: confirmation of regulators of human RGS7-Galphao interaction; AID 1837; 1,700 tested, 7.8% active; response (percent of control binding), % at 10 µM; bead-based flow cytometry RGS7-Galphao binding; actives lie on both sides; shares compounds with RGS16-Gao HTS; in the data active = response below about 75% or above about 130%; inactive = in between;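 note: fluorescent Galphao activated with GDP and aluminum fluoride binding bead-coupled RGS7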
RGS16-Gao single: RGS16-Galphao interaction regulation, single point confirmation | AID 1838 | bead-based flow cytometry, RGS16-Galphao binding; actives lie on both sides | response (% of control binding), % at 10 µM | shares compounds with RGS16-Gao HTS | 1,700 tested, 4% active; in the data active = response below about 74% or above about 130%; inactive = in between;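 note: Galphao activated as the GDP aluminium fluoride complex binding bead-coupled RGS16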
RGS4-Gao single: RGS4-Galphao interaction regulation, single point confirmation; 1,700 tested, 4% active; shares compounds with RGS16-Gao HTS; binding response (% of control), % at 10 µM; AID 1840; RGS4-Galphao binding, multiplexed bead flow cytometry; actives lie on both sides; in the data active = binding response below about 74% or above about 130%; inactive = in between
RGS19-Gao single: confirmation of regulators of human RGS19-Galphao interaction | 1,700 tested, 5% active | bead-based flow cytometry RGS19-Galphao binding; actives lie on both sides | response (percent of control binding), % at 10 µM | AID 1841 | shares compounds with RGS16-Gao HTS; in the data active = response below about 50% or above about 160%; inactive = in between;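 note: 100% = no compound control and 0% = blank background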
Numbers without * were called inactive; ? = inconclusive; . = no result shown; [ ] = another dose, or the depositor's remark. Unless noted, the rule behind the calls is not given here.

SMILES	RGS7-Gao reg	RGS8-Gao	RGS4-Gao reg	Avidin bead fluor	RGS16-Gao HTS	GSH fluor	RGS4-Gao HTS	Avidin counter	RGS8-Gao single	RGS7-Gao single	RGS16-Gao single	RGS4-Gao single	RGS19-Gao single
CCCOc1ccc(C2CC(=O)NC2=O)cc1 (stereo unspecified)	105.6	102.8	104.6	11	106.6	15	.	.	.	.	.	.	.
CCSc1nnc(NC(=O)C(NC(=O)c2ccc(Cl)cc2)C(C)C)s1 (stereo unspecified)	97.4	98.0	99.9	4	103.7	12	.	.	.	.	.	.	.
S=C1NC(c2ccccc2)N2C(=S)NC(c3ccccc3)N12 (stereo unspecified)	104.6	99.0	98.4	33	93.0	50	.	.	.	.	.	.	.
COc1ccccc1NS(=O)(=O)c1cc(NC(=O)c2cnccn2)ccc1N1CCOCC1	?	100.7	94.3	3	97.7	.	.	.	.	.	.	.	.
COc1ccc(C[C@H]2CN3C(=NC[C@@H]3C(C)C)N2CCNC(=O)CCC2CCCCC2)cc1	10.0*	19.6*	26.9*	-1	13.7*	21	.	0.1	103.3	135.8*[activator]	115.7	126.0*[activator]	133.5
CCc1nc(SCc2cccnc2)[nH]c(=O)c1C	105.4	124.3	108.4	13	308.6*[activator]	9	108.4*	0.6	92.5	91.2	90.7	92.4	68.3
Cc1ccc(C(=O)N/N=C/C=C/c2ccccc2)o1	229.9*[activator]	98.1	112.8	36	116.5	20	112.8*	0.0	98.4	97.1	96.4	95.0	106.0
Cc1ccc(-n2ncc3c(=O)[nH]c(SCC(=O)N4CCC(C)CC4)nc32)cc1C	114.1	122.9	112.0	7	184.6*[activator]	19	112.0*	2.9	97.5	98.9	100.3	99.0	98.5
CCOC(=O)c1[nH]ncc1CN1CCCC(C(=O)c2ccc(C(C)(C)C)cc2)C1 (stereo unspecified)	112.1	140.1*[activator]	113.9	12	223.1	12	113.9*	-3.0	105.1	107.7	104.7	105.4	84.0
Cc1ccc(C)c(NC(=O)CN(C)C(=O)/C=C/c2ccco2)c1	102.6	103.4	102.8	7	103.7	11	.	.	.	.	.	.	.
Cc1ccc(OC(=O)C23CC4CC(CC(C4)C2)C3)c(C)n1	151.8*[activator]	98.0	119.0	111*	100.9	10	119.0*	2.1	105.3	109.0	104.0	106.9	90.3
Cc1ccc(NC(=S)N/N=C2/CCCCc3ccccc32)cc1	?	99.2	105.7	9	102.5	.	.	.	.	.	.	.	.
CCCN1CN(c2ccccc2)C(=S)N(c2ccccc2)C1	?	135.7	195.1*[activator]	3	168.5	.	.	0.0	101.0	99.4	99.8	99.6	104.0
C/C(=N\Nc1cccc(Cl)c1)c1ccc(-n2ccnc2)cc1	106.7	104.2	108.8	12	104.2	21	.	.	.	.	.	.	.
CC(C)(C)c1nnc(NC(=O)CS(=O)(=O)Cc2ccccc2)s1	51.4	56.6*	86.5	1	61.3	17	86.5*	-0.7	103.0	101.7	102.0	100.5	94.5
COc1ccc(C2C(C#N)=C(N)Oc3c2sc2nc(C)cc(C)c32)cc1 (stereo unspecified)	117.3	103.2	121.0	89*	187.1*[activator]	6	121.0*	-0.9	101.2	101.0	99.5	102.1	104.3
COCCCNc1nc2nonc2nc1N(C)CC1CCCN1C (stereo unspecified)	101.9	105.7	94.6	7	105.4	10	.	.	.	.	.	.	.
Cc1ccc(NS(=O)(=O)c2ccc(C)c(C(=O)N3CCN(C)CC3)c2)cc1	80.3	80.5	69.4	3	-37.2*	4	69.4*	1.0	97.9	98.3	102.0	96.9	107.2
Cc1nn(CC(=O)N2CCc3ccccc3C2)c(C)c1[N+](=O)[O-]	97.5	100.1	98.7	11	105.6	10	.	.	.	.	.	.	.
CCN(CC)CCN1C(=O)c2ccccc2NC1c1ccccc1F (stereo unspecified)	89.9	75.3	87.9	3	22.7*	23	87.9*	.	.	.	.	.	.
Cc1ccc(N(CC(=O)NC(C)(C)C)C(=O)CNC(=O)c2cccs2)c(C)c1	106.5	110.5	97.4	5	129.7	15	.	.	.	.	.	.	.
COc1cccc(CC2CC(=O)N(c3ccc4c(C)cc(=O)oc4c3)C2=O)c1 (stereo unspecified)	96.7	100.7	97.3	8	98.7	20	.	.	.	.	.	.	.
O=C(NCc1ccccc1)c1ccc(S(=O)(=O)N2CCCc3ccccc32)cc1	97.6	100.4	99.2	38	99.2	14	.	.	.	.	.	.	.
Cc1ccc(NC(=O)C(=O)NCC2CCCO2)cc1 (stereo unspecified)	?	105.7	108.5	11	107.1	18	.	.	.	.	.	.	.
Cc1ccc(-n2c(N)c(C(=O)Nc3c(C)n(C)n(-c4ccccc4)c3=O)c3nc4ccccc4nc32)cc1C	96.4	99.2	95.6	20	106.0	11	.	.	.	.	.	.	.
SMILES	RGS7-Gao reg	RGS8-Gao	RGS4-Gao reg	Avidin bead fluor	RGS16-Gao HTS	GSH fluor	RGS4-Gao HTS	Avidin counter	RGS8-Gao single	RGS7-Gao single	RGS16-Gao single	RGS4-Gao single	RGS19-Gao single
Cc1ccc(-n2ncc3c(NNC(=O)c4cccs4)ncnc32)cc1	101.5	108.7	102.6	12	102.4	16	.	.	.	.	.	.	.
CC1CCCCC1NC(=O)c1cc2ccccc2o1 (stereo unspecified)	100.2	97.2	99.6	5	100.5	11	.	.	.	.	.	.	.
O=C(CSc1ncnc2ccccc12)NCC(=O)c1ccccc1	103.9	100.9	101.6	11	104.8	12	.	.	.	.	.	.	.
O=C1c2cccc3c([N+](=O)[O-])ccc(c23)C(=O)N1CCc1ccccn1	?	97.5	96.3	8	96.3	.	.	.	.	.	.	.	.
CC(=O)c1ccc(OCCn2cnc3ccccc32)cc1	109.1	119.7	112.4	18	192.2*[activator]	10	112.4*	-0.9	99.6	100.7	101.8	100.6	109.3
CC1=NN(c2ccccc2)C(=O)C1C(=O)c1cc([N+](=O)[O-])cc([N+](=O)[O-])c1 (stereo unspecified)	103.6	102.7	103.0	9	100.5	29	.	.	.	.	.	.	.
COc1ccc(CC(=O)NC(C)c2nnc(SCCOc3ccc(OC)cc3)n2C)cc1 (stereo unspecified)	102.1	100.5	97.5	13	103.6	8	.	.	.	.	.	.	.

From PubChem
